Measured values taken from PubChem BioAssay (Tox21).
Records with an inconclusive call do not appear. The source holds several records for some structures; these can differ, active in one and inactive in another. Active and inactive are the calls of the source. Unless noted, the call rests on the fitted dose curve.

Assays:
[1] = Nuclear factor erythroid 2-related factor 2/antioxidant responsive element (Nrf2/ARE) small molecule agonists: qHTS cell viability counter screen in human keratinocytes (AID 1919968; active means well fitted curve in the direction sought with a large enough effect in the repeat runs; an effect the other way counts as inactive or inconclusive; further: nearly all actives have a fitted effect of over 55% in size; further: potency means the concentration at half of the fitted maximal effect)
Procedure, shortened: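 Stably transfected HaCaT (KeratinoSens), 1,500/well. Test agents in DMSO were applied for 23 h, 37 C/5% CO2. CellTiter-Fluor was incubated 1 h before the fluorescence read.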

[2] = Nuclear factor erythroid 2-related factor 2/antioxidant responsive element (Nrf2/ARE) small molecule agonists: luciferase reporter gene qHTS assay in human keratinocytes (AID 1919969); further: nearly all actives have a fitted effect of over 35% in size; further: potency means the concentration at half of the fitted maximal effect
[3] = target: Gonadotropin-releasing hormone receptor (Homo sapiens) (UniProt P30968); assay: Human gonadotropin-releasing hormone receptor (GnRHR) small molecule agonists, calcium flux assay in GnRHR-HEK293 cells (AID 1920063); further: nearly all actives have a fitted effect of over 35% in size
Procedure, shortened: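 Stable human GnRHR HEK293 line. 18 h plating, then calcium dye for 1 h at 37 C. Agonist-mode compound addition from DMSO stocks; fluorescence monitored 3 min.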

[4] = target: KiSS-1 receptor (Homo sapiens) (UniProt Q969F8); assay: Human kisspeptin (KISS1R) small molecule agonists, calcium flux assay in KISS1R-HEK293 cells (AID 1920064; active means well fitted curve in the direction sought with a large enough effect in the repeat runs; an effect the other way counts as inactive or inconclusive)
Procedure, shortened: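 After overnight (18 h) culture at 37 C/5% CO2, human KISS1R-HEK293 cells received calcium dye for 1 h, then test compound; emission at 540 nm (excitation 480 nm) was tracked for 3 min.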

[5] = G protein-coupled receptor (GPCR) small molecule agonists, calcium flux assay: HEK293 wild type cell line counter screen (AID 1920065)
Procedure, shortened: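 Following 18 h incubation at 37 C/5% CO2, plates got calcium dye for 1 h; compounds, ATP or DMSO were then pinned in and fluorescence followed kinetically (480/540 nm).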

[6] = p53 small molecule agonists, cell-based qHTS assay with human liver microsomes (AID 1963577)
Procedure, shortened: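 p53RE-bla cells, 4,000/well, compound added after 5 h, with human liver microsomes 0.5 mg/mL and NADPH 0.5 mg/mL final; 16 h at 37 C, then LiveBLAzer 2 h RT, fluorescence.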

[7] = p53 small molecule agonists, cell-based qHTS assay with rat liver microsomes (AID 1963578)
Procedure, shortened: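 p53RE-bla cells, 4,000/well, pre-incubated 5 h, then given compounds plus rat liver microsomes (0.5 mg/mL final) and NADPH (0.5 mg/mL final). Incubation 16 h at 37 C; beta-lactamase reporter read by LiveBLAzer fluorescence after 2 h at room temperature.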

[8] = p53 small molecule agonists, cell-based qHTS assay with human liver microsomes: qHTS cell viability counter screen (AID 1963579); further: nearly all actives have a fitted effect of over 45% in size; further: potency means the concentration at half of the fitted maximal effect
Procedure, shortened: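 p53RE-bla cells, 4,000/well, dosed 5 hours after plating, with human liver microsomes (0.5 mg/mL final) plus NADPH (0.5 mg/mL final), 16 hours at 37 C. Viability read as CellTiter-Glo luminescence after 30 min at room temperature.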

[9] = p53 small molecule agonists, cell-based qHTS assay with rat liver microsomes: qHTS cell viability counter screen (AID 1963580); further: nearly all actives have a fitted effect of over 45% in size
Procedure, shortened: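 Rat liver microsome (0.5 mg/mL final) and NADPH (0.5 mg/mL final) co-incubation with compounds for 16 h at 37 C on HCT-116 p53RE-bla cells; cytotoxicity taken from intracellular ATP luminescence.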

[10] = p53 small molecule agonists, cell-based qHTS assay: qHTS cell viability counter screen (AID 1963581); further: nearly all actives have a fitted effect of over 45% in size
Procedure, shortened: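 qHTS counter screen: 16 h compound exposure at 37 C of p53RE-bla HCT-116 cells (4,000 per well, seeded 5 h prior), cell viability by ATP luminescence.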

[11] = p53 small molecule agonists, cell-based qHTS assay (AID 1963582; active means well fitted activation curve with a large enough effect in the signal ratio in the repeat runs, not every such curve was filed as active; the % refers to the signal ratio)
Procedure, shortened: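 Measured: fluorescence from cleaved LiveBLAzer substrate. System: p53RE-bla cells, 16 h compound treatment at 37 C, 2 h substrate step at room temperature.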

[12] = target: 5-hydroxytryptamine receptor 2A (Homo sapiens) (UniProt P28223); assay: 5-hydroxytryptamine receptor 2A (HTR2A) small molecule antagonists, cell-based qHTS assay (AID 1963586); further: nearly all actives have a fitted effect of over 45% in size
Procedure, shortened: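 CHO cells stably expressing human HTR2A were plated for 18 h at 37 C, then loaded with calcium dye for 1 h. Compounds were preincubated 5 min at room temperature before DOI (4 nM solution) was added. Kinetic fluorescence was read for 3 min.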

[13] = target: 5-hydroxytryptamine receptor 2A (Homo sapiens) (UniProt P28223); assay: 5-hydroxytryptamine receptor 2A (HTR2A) small molecule agonists, cell-based qHTS assay (AID 1963587); further: nearly all actives have a fitted effect of over 30% in size
Procedure, shortened: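 Kinetic calcium-flux fluorescence (2 min, 1 sec intervals) after compound addition in agonist mode. HTR2A-CHO cells were cultured 18 h, then dye-loaded 1 h at 37 C.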

[14] = target: Muscarinic acetylcholine receptor M1 (Homo sapiens) (UniProt P11229); assay: Cholinergic receptor muscarinic 1 (CHRM1) small molecule antagonists, cell-based qHTS assay (AID 1963588); further: nearly all actives have a fitted effect of over 40% in size
Procedure, shortened: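 Compounds were tested at 15 concentrations in three independent runs. Dye-loaded CHRM1-CHO cells were exposed 5 min at room temperature before stimulation by acetylcholine added at 50nM. Intracellular calcium was read kinetically on FDSS for 3 min.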

[15] = target: Muscarinic acetylcholine receptor M1 (Homo sapiens) (UniProt P11229); assay: Cholinergic receptor muscarinic 1 (CHRM1) small molecule agonists, cell-based qHTS assay (AID 1963589); further: nearly all actives have a fitted effect of over 35% in size
Procedure, shortened: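 Kinetic fluorescence (1 s intervals) of calcium-sensitive dye in human M1 CHO cells after compound addition; cells pre-incubated 18 h at 37 C/5% CO2 and dye-loaded 1 h.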

[16] = cAMP Responsive Elements (CRE) small molecule agonists, cell-based qHTS assay (AID 1963590)
Procedure, shortened: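 Test agents in DMSO were incubated 3 h at 37 C/5% CO2 with CRE-bla HEK 293T cells seeded 18 h earlier; LiveBLAzer B/G FRET substrate was added and read after 2 h at room temperature.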

[17] = cAMP Responsive Elements (CRE) small molecule antagonists, cell-based qHTS assay (AID 1963591; active means well fitted inhibition curve with a large enough effect in the signal ratio in the repeat runs, not every such curve was filed as active; the % refers to the signal ratio)
Procedure, shortened: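 Reporter line CRE-bla HEK 293T in dialyzed-FBS DMEM; cells preincubated 18 h, treated 3 h with compound plus NKH477 (0.25 uM final); LiveBLAzer FRET, 2 h RT.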

[18] = target: Beta-2 adrenergic receptor (Homo sapiens) (UniProt P07550); assay: Adrenergic beta2 receptor (ADRB2) small molecule antagonists, cell-based qHTS assay (AID 1963592); further: series mostly up to about 92 µM; nearly all actives have a fitted effect of over 50% in size
Procedure, shortened: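 Assay format: CHO-ADRB2 cells, 18-20hr seeding at 37C/5% CO2, then compound plus 1nM isoproterenol agonist mix for 0.5hr RT. Homogeneous time-resolved fluorescence cAMP detection after 1hr, expressed as 665/615 nm ratio.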

[19] = target: Beta-2 adrenergic receptor (Homo sapiens) (UniProt P07550); assay: Adrenergic beta2 receptor (ADRB2) small molecule agonists, cell-based qHTS assay (AID 1963593);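 further: CHO cells stably overexpressing human ADRB2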
Procedure, shortened: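 CHO cells stably over-expressing ADRB2 were plated overnight at 37C, then dosed with compounds plus a stimulation mix containing 100uM IBMX and 25uM Ro-20-1724 for 0.5hr at room temperature. cAMP was measured by HTRF competition, 1hr.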

[20] = target: D(2) dopamine receptor (Homo sapiens) (UniProt P14416); assay: Dopamine D2 receptor (DRD2) small molecule agonists, cell-based qHTS assay (AID 1963594); further: nearly all actives have a fitted effect of over 35% in size
Procedure, shortened: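 cAMP accumulation in DRD2-HEK293 cells measured by HTRF after 1 h detection; compounds added 10 min before NKH477 (200nM […]) forskolin-analogue stimulation, 30 min at room temperature, with Ro20-1724 present at 0.1 mM final.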
On the % scale 0 is the no-effect control and ±100 the full control effect.

Chain of KiSS-1 receptor (Homo sapiens) (Q969F8 whole entry, looked up): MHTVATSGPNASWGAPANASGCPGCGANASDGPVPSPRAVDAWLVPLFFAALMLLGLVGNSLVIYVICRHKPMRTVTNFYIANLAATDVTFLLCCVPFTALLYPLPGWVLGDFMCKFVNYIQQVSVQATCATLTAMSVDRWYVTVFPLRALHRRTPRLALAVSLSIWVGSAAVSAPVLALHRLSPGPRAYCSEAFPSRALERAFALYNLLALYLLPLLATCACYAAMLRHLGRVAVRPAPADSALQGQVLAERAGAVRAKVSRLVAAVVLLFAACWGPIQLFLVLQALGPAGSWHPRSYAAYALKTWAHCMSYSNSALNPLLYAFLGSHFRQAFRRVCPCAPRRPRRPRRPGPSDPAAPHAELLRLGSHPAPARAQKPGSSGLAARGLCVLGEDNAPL
Chain of Muscarinic acetylcholine receptor M1 (Homo sapiens) (P11229 whole entry, looked up): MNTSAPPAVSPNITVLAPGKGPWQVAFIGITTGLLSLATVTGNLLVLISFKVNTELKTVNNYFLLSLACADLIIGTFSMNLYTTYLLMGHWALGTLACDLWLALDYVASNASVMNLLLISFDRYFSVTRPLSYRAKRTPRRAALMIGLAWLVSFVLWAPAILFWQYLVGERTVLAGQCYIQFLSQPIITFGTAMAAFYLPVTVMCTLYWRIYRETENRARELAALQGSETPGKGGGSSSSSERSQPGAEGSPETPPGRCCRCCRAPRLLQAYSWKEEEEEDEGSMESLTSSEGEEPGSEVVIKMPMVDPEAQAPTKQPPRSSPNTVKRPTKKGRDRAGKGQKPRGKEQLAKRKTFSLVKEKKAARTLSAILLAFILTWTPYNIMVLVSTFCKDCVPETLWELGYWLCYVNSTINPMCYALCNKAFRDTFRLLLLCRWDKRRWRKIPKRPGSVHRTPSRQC
Chain of Gonadotropin-releasing hormone receptor (Homo sapiens) (P30968 whole entry, looked up): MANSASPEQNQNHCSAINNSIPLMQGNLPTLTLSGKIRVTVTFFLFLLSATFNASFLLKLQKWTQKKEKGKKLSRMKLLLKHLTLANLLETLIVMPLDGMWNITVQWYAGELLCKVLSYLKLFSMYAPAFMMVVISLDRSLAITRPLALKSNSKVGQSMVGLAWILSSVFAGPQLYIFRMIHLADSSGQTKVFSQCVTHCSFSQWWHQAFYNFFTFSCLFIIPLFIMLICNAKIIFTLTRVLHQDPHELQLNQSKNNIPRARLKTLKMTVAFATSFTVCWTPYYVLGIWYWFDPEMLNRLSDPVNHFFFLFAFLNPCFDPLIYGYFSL
Chain of D(2) dopamine receptor (Homo sapiens) (P14416 whole entry, looked up): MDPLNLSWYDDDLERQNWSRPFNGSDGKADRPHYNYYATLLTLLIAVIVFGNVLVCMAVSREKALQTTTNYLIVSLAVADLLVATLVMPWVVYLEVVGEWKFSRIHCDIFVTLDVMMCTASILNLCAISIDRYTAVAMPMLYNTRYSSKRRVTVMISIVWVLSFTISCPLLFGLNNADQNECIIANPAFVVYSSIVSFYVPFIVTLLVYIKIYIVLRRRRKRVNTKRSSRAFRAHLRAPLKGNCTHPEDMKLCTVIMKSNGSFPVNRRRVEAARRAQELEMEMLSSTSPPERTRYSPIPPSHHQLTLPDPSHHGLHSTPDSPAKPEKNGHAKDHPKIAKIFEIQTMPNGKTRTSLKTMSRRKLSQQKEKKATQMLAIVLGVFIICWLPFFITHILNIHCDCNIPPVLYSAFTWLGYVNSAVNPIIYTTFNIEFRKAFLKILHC
Chain of Beta-2 adrenergic receptor (Homo sapiens) (P07550 whole entry, looked up): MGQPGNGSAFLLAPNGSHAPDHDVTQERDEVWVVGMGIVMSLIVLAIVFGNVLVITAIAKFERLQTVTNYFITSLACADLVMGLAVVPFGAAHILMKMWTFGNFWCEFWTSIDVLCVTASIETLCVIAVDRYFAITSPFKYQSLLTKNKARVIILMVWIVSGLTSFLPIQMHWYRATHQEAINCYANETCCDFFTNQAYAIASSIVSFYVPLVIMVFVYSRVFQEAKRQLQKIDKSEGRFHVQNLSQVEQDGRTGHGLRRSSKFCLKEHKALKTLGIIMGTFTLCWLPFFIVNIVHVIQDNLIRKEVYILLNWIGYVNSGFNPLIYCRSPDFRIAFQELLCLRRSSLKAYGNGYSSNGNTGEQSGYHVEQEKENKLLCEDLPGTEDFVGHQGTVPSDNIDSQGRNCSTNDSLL
Chain of 5-hydroxytryptamine receptor 2A (Homo sapiens) (P28223 whole entry, looked up): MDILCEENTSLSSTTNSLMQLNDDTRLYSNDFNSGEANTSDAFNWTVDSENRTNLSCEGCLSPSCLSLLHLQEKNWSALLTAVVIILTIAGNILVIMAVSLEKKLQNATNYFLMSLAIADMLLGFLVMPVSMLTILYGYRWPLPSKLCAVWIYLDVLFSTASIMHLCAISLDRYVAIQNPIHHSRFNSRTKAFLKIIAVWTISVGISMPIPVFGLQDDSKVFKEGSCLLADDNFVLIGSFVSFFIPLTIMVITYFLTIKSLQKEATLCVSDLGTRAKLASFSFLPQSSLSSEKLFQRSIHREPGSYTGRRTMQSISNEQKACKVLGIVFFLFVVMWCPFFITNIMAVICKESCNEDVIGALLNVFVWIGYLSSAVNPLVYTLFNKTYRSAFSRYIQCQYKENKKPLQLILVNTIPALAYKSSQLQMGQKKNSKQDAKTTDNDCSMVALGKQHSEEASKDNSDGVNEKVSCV

CCCOC(=O)C(C)O (configuration not stated)
inactive: Potency [1] | Potency [2] | Potency [3] | Potency [4] | Potency [5] | Potency [6] | Potency [7] | Potency [8] | Potency [9] | Potency [10] | Potency [11] | Potency [12] | Potency [13] | Potency [14] | Potency [15] | Potency [16] | Potency [17] | Potency [18] | Potency [19] | Potency [20]

Cc1cc(C)cc(O)c1
inactive: Potency [1] | Potency [2] | Potency [3] | Potency [4] | Potency [5] | Potency [6] | Potency [7] | Potency [8] | Potency [9] | Potency [10] | Potency [11] | Potency [12] | Potency [13] | Potency [14] | Potency [15] | Potency [16] | Potency [17] | Potency [18] | Potency [19] | Potency [20]

COc1ccc2c(c1)CCCC2=O
inactive: Potency [1] | Potency [2] | Potency [3] | Potency [4] | Potency [5] | Potency [6] | Potency [7] | Potency [8] | Potency [9] | Potency [10] | Potency [11] | Potency [12] | Potency [13] | Potency [14] | Potency [15] | Potency [16] | Potency [17] | Potency [18] | Potency [19] | Potency [20]

N#Cc1ccc(C2CCCc3cncn32)cc1 (configuration not stated)
inactive: Potency [1] | Potency [2] | Potency [3] | Potency [4] | Potency [5] | Potency [6] | Potency [7] | Potency [8] | Potency [9] | Potency [10] | Potency [11] | Potency [12] | Potency [13] | Potency [14] | Potency [15] | Potency [16] | Potency [17] | Potency [18] | Potency [19] | Potency [20]

COC(c1ccccc1)(c1ccccc1)[C@H](Oc1nc(C)cc(C)n1)C(=O)O
inactive: Potency [1] | Potency [2] | Potency [3] | Potency [4] | Potency [5] | Potency [6] | Potency [7] | Potency [8] | Potency [9] | Potency [10] | Potency [11] | Potency [12] | Potency [13] | Potency [14] | Potency [15] | Potency [16] | Potency [17] | Potency [18] | Potency [19] | Potency [20]

NNc1nncc2ccccc12
active: Potency [1] 30.6 µM | Potency [8] 32.4 µM
inactive: activity change, negative = cytotoxicity [1] -11.5% [at 19 µM] | Potency [3] | Potency [4] | Potency [5] | Potency [6] | Potency [7] | activity change, negative = cytotoxicity [8] -0.157% [at 13.5 µM] | activity change, negative = cytotoxicity [9] 0.405% [at 13.5 µM] | Potency [10] | Potency [11] | activation [16] 0.777% [at 19 µM] | Potency [17] | Potency [18] | Potency [20]

Cc1occc1SSc1ccoc1C
active: Potency [2] 61.1 µM
inactive: Potency [1] | Potency [3] | Potency [4] | Potency [5] | Potency [6] | Potency [7] | Potency [8] | Potency [9] | Potency [10] | Potency [11] | Potency [12] | Potency [13] | Potency [14] | Potency [15] | Potency [16] | Potency [17] | Potency [18]

CC1(C)Oc2ccc(C#N)cc2[C@@H](N2CCCC2=O)[C@@H]1O
inactive: Potency [1] | Potency [2] | Potency [3] | Potency [4] | Potency [5] | Potency [6] | Potency [7] | Potency [8] | Potency [9] | Potency [10] | Potency [11] | Potency [12] | Potency [13] | Potency [14] | Potency [15] | Potency [16] | Potency [17] | Potency [18] | Potency [19] | Potency [20]

FC(F)(F)C(Cl)Br (configuration not stated)
inactive: Potency [1] | Potency [2] | Potency [3] | Potency [4] | Potency [5] | Potency [6] | Potency [7] | Potency [8] | Potency [9] | Potency [10] | Potency [11] | Potency [12] | Potency [13] | Potency [14] | Potency [15] | Potency [16] | Potency [17] | Potency [18] | Potency [19] | Potency [20]

CC(C)CCCC(C)N (configuration not stated)
inactive: Potency [1] | Potency [2] | Potency [3] | Potency [4] | Potency [5] | Potency [6] | Potency [7] | Potency [8] | Potency [9] | Potency [10] | Potency [11] | Potency [12] | Potency [13] | Potency [14] | Potency [15] | Potency [16] | Potency [17] | Potency [18]

OCC1CCC(CO)CC1 (configuration not stated)
inactive: Potency [1] | Potency [2] | Potency [3] | Potency [4] | Potency [5] | Potency [6] | Potency [7] | Potency [8] | Potency [9] | Potency [10] | Potency [11] | Potency [12] | Potency [13] | Potency [14] | Potency [15] | Potency [16] | Potency [17] | Potency [18] | Potency [19] | Potency [20]

C/C(=C1\CCOC(=O)S1)N(C=O)Cc1cnc(C)nc1N
inactive: Potency [1] | Potency [2] | Potency [3] | Potency [4] | Potency [5] | Potency [6] | Potency [7] | Potency [8] | Potency [9] | Potency [10] | Potency [11] | Potency [12] | Potency [13] | Potency [14] | Potency [15] | Potency [16] | Potency [17] | Potency [18] | Potency [19] | Potency [20]

CC(C)(O)Cc1ccccc1
inactive: Potency [1] | Potency [2] | Potency [3] | Potency [4] | Potency [5] | Potency [6] | Potency [7] | Potency [8] | Potency [9] | Potency [10] | Potency [11] | Potency [12] | Potency [13] | Potency [14] | Potency [15] | Potency [16] | Potency [17] | Potency [18] | Potency [19] | Potency [20]

CCCCc1ccc2cccc(S(=O)(=O)O)c2c1
inactive: Potency [1] | Potency [2] | Potency [3] | Potency [4] | Potency [5] | Potency [6] | Potency [7] | Potency [8] | Potency [9] | Potency [10] | Potency [11] | Potency [12] | Potency [13] | Potency [14] | Potency [15] | Potency [16] | Potency [17] | Potency [18] | Potency [19] | Potency [20]

CC(=O)c1cc(C)oc1C
inactive: Potency [1] | Potency [2] | Potency [3] | Potency [4] | Potency [5] | Potency [6] | Potency [7] | Potency [8] | Potency [9] | Potency [10] | Potency [11] | Potency [12] | Potency [13] | Potency [14] | Potency [15] | Potency [16] | Potency [17] | Potency [18] | Potency [19] | Potency [20]
